Assay results taken from PubChem BioAssay (NCI).
The panel holds about 79,000 compounds, 15% with a hit somewhere; the sample as a whole holds those more often. Unmarked numbers belong to inactive results. The source made the active and inactive calls. Rule as the data show it: active = growth inhibition above about 70%; inactive = the rest.

Tests used:
[1] = NCI Yeast Anticancer Drug Screen. Data for the rad50 strain (AID 155);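 also: 0% = growth of vehicle-only cultures of the same strain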; conditions: S. cerevisiae rad50 strain growth inhibition, active compounds read high
Summary of the method: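 Growth of the mutant yeast was measured after compound exposure and referenced to vehicle-treated cultures.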

[2] = NCI Yeast Anticancer Drug Screen. Data for the mec2-1 strain (AID 157); conditions: S. cerevisiae mec2-1 strain, active compounds read high
Summary of the method: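 Compounds were applied to mec2-1 yeast cells. Their growth was then compared with that of vehicle-treated cultures to give growth inhibition.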

[3] = NCI Yeast Anticancer Drug Screen. Data for the sgs1 mgt1 strain (AID 161);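 also: 0% = growth of cultures given vehicle only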; conditions: S. cerevisiae sgs1 mgt1 strain, active compounds read high
Summary of the method: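 Yeast cells carrying a defined DNA-repair defect were exposed to test compounds. Growth inhibition was measured relative to vehicle-treated controls.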

[4] = NCI Yeast Anticancer Drug Screen. Data for the cln2 rad14 strain (AID 165);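 also: 0% = growth equal to vehicle treated cultures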; conditions: S. cerevisiae cln2 rad14 strain, active compounds read high
Summary of the method: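 Strain: cln2 rad14 yeast, altered in cell cycle control and DNA damage repair. Read-out: growth inhibition vs vehicle.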

[5] = NCI Yeast Anticancer Drug Screen. Data for the bub3 strain (AID 167); conditions: S. cerevisiae bub3 mutant strain, active compounds read high
Summary of the method: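 Whole-cell yeast assay. The mutant strain was incubated with compounds, and growth inhibition was determined by comparison with vehicle-treated cells.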

[6] = NCI Yeast Anticancer Drug Screen. Data for the mlh1 rad18 strain (AID 175); conditions: S. cerevisiae mlh1 rad18 strain growth inhibition, active compounds read high
Summary of the method: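 A repair-deficient yeast strain is exposed to test compound, and growth is scored relative to vehicle-treated controls.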

[7] = at 5.0 µM (retest, dose inferred, filed as 0.5)
[8] = at 50.0 µM (retest, dose inferred, filed as 5.0)

Compound	growth inhibition [1, 7]	growth inhibition [1, 8]	growth inhibition ([1]; at 50.0 µM)	growth inhibition [2, 7]	growth inhibition [2, 8]	growth inhibition ([2]; at 50.0 µM)	growth inhibition [3, 7]	growth inhibition [3, 8]	growth inhibition ([3]; at 50.0 µM)	growth inhibition [4, 7]	growth inhibition [4, 8]	growth inhibition ([4]; at 50.0 µM)	growth inhibition [5, 7]	growth inhibition [5, 8]	growth inhibition ([5]; at 50.0 µM)	growth inhibition [6, 7]	growth inhibition [6, 8]	growth inhibition ([6]; at 50.0 µM)
COc1cccc2c1C(=O)c1c(O)c3c(c(O)c1C2=O)CC(O)(C(=O)CO)CC3OC1CC(N)C(I)C(C)O1 (stereo not given)	98% (active)	98% (active)	89.5% (active)	98% (active)	99% (active)	88.8% (active)	98% (active)	98% (active)	85.8% (active)	95% (active)	98% (active)	87.4% (active)	98% (active)	98% (active)	83.8% (active)	96% (active)	97% (active)	91% (active)
O=C(CCCSCCCC(=O)NNc1ccccc1)NNc1ccccc1	31%	88% (active)	96.2% (active)	16%	95% (active)	40.7%	30%	94% (active)	87.4% (active)	21%	92% (active)	86.7% (active)	45%	98% (active)	96.5% (active)	54%	98% (active)	97.8% (active)
CNC(=O)OCc1c(COC(=O)NC)c(-c2ccc(OC)cc2)n2c1CCC2	28%	33%	28.4%	19%	21%	74.9% (active)	44%	68%	70.9% (active)	38%	43%	73.7% (active)	50%	46%	48.4%	23%	32%	92.6% (active)
CCC(C)(C)C(=O)OCC(=O)c1ccc(-c2ccccc2)cc1	-15%	-17%	-5.8%	5%	-4%	8.25%	2%	-3%	-7.4%	33%	-57%	-3.35%	29%	25%	62.2%	-11%	-4%	12.8%
Cc1ccc(C(=O)C(CN(C)C)CN(C)C)cc1C	29%	83% (active)	87.6% (active)	12%	90% (active)	90.2% (active)	9%	88% (active)	90.1% (active)	24%	51%	58.1%	20%	94% (active)	87.5% (active)	14%	91% (active)	87.8% (active)
CCCCCC(C)[P+](c1ccccc1)(c1ccccc1)c1ccccc1 (stereo not given)	54%	98% (active)	90.8% (active)	48%	99% (active)	90.9% (active)	71% (active)	99% (active)	90% (active)	61%	98% (active)	90.1% (active)	69%	99% (active)	91% (active)	45%	98% (active)	88.5% (active)
CN(C)C1=NC(N(C)C)=C2C=CC=C12	-3%	49%	66.2%	-2%	51%	43.8%	-4%	34%	33.4%	-3%	40%	72.5% (active)	2%	73% (active)	82.2% (active)	-6%	71% (active)	86.8% (active)
CC1=CC(C)C(C)N(CCNC(=O)Nc2ccccc2)c2ccccc21 (stereo not given)	17%	51%	77.2% (active)	16%	33%	80.9% (active)	14%	71% (active)	80.6% (active)	22%	80% (active)	75.5% (active)	-14%	75% (active)	84.2% (active)	14%	66%	70.2% (active)
Cn1c2c(c3nc(N)nc(N)c3c1=O)CCc1ccccc1-2	6%	21%	72.8% (active)	0%	31%	26.3%	8%	39%	69.5%	-2%	37%	42.8%	-1%	39%	68.5%	0%	36%	44.4%
Cc1nc2c(cnn2C)cc1CCc1ccccc1	2%	16%	14.7%	3%	35%	3.9%	5%	53%	19.6%	12%	50%	25.1%	23%	78% (active)	76.1% (active)	8%	39%	23.6%
